Most compounds without a hit are left out; they make up all but 7.5% or so of the library.
FLuc counter: qHTS profiling assay for firefly luciferase inhibitor/activator using purifed enzyme and Km concentrations of substrates (counterscreen for miR-21 project); Potency, µM (highest dose often 57.5 µM), hits mostly inhibitors; actives 6.9% (n = 360,000); purified FLuc, Km substrates, luminescence inhibition; note: nearly all actives have a fitted effect of over 55% in size
Target sequence (P08659 whole entry, looked up): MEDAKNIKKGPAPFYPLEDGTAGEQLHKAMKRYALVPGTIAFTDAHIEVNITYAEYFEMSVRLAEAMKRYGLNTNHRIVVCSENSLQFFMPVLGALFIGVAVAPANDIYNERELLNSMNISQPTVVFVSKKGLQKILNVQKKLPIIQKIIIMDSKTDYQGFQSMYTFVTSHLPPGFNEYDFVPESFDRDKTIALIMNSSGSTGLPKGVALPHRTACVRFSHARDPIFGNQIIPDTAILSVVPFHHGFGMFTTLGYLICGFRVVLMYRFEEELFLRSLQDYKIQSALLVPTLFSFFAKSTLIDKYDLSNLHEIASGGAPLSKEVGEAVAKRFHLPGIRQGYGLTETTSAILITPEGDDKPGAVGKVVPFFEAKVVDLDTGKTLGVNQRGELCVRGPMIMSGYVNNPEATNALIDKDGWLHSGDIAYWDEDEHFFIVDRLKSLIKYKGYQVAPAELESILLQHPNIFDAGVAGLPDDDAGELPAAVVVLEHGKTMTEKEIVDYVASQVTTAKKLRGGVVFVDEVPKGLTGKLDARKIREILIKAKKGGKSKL
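Biochemical qHTS of compounds, final roughly 60 µM downward over six points, against 10 nM purified firefly luciferase using Km concentrations of substrates (10 uM D-luciferin, 10 uM ATP) in Tris acetate pH 7.5 buffer; luminescence output.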
ELG1 genotox: qHTS screen for small molecules that induce genotoxicity in human embryonic kidney (HEK293T) cells expressing luciferase-tagged ELG1; Potency, µM (titrated, usually from 46 µM), actives largely listed as activators; HEK293T ELG1-luciferase reporter, luminescence, 16 h; actives 1.3% (n = 330,000); AID 504466, 2011; note: nearly all actives have a fitted effect of over 60% in size
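Genotoxic stress is detected as increased luminescence from luciferase-tagged ELG1 in HEK293T cells, measured with ONE-Glo after a 16 hr treatment at 37 °C.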
SMN2 splice enh: qHTS Assay for Enhancers of SMN2 Splice Variant Expression; Potency, µM (doses to about 46.1 µM), hits mostly activators; actives 2.8% (n = 210,000); HEK293 SMN2-luciferase splicing reporter, luminescence, 30-36 h; AID 1458, 2008; note: nearly all actives have a fitted effect of over 55% in size
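HEK293 cells carry an SMN2 […]–luciferase reporter in which exon 7 inclusion puts luciferase in frame. Cells were plated 10-12 h before compound addition, then incubated 30-36 h at 37C. ONE-Glo luminescence was read; sodium butyrate at 4.5 mM final served as control.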
NPC1 promoter act: qHTS Assay for NPC1 Promoter Activators; Huh7 NPC1 promoter luciferase reporter, 24 h; AID 485313, 2010; actives 2.4% (n = 320,000); Potency, µM (titrated, usually from 9.22 µM), actives largely listed as activators; note: nearly all actives have a fitted effect of over 60% in size
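Stable NPC1-promoter luciferase Huh7 line; cpd (DMSO) 24 h, 37 °C, 5% CO2; Amplite luciferase reagent 10 min RT; luminescence readout. qHTS format.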
KinaseGlo FLuc: Counterscreen for Luciferase (Kinase-Glo TM) Inhibition | Kinase-Glo luciferase, ATP luminescence, 8 min | Potency, µM (top dose mostly 38.3 µM), most hits filed as inhibitors | actives 0.28% (n = 200,000); note: nearly all actives have a fitted effect of over 60% in size
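Recombinant Kinase-Glo luciferase, 10 uM ATP (linear range), luciferin; imidazole pH 7.2 / KCl / MgCl2 / Tween / BSA buffer; 8 min RT; luminescence.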
Rab9 prom act: qHTS Assay for Rab9 Promoter Activators | Potency, µM (series often up to 9.22 µM), hits mostly activators | actives 2.8% (n = 320,000) | Huh7 Rab9 promoter-luciferase reporter, luminescence, 24 h; note: nearly all actives have a fitted effect of over 60% in size
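Cells were plated at 1500 per well in reduced-serum medium with 10% FBS and left 2 h. Compound in DMSO was then added for 24 h at 37 °C. Reporter signal was read by luminescence after 10 min with luciferase detection reagent.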
A number is an active result; n = inactive; u = inconclusive; x = not tested or not shown; ! = repeats disagree; [ ] = dose if it differs, or a comment. Calls come from the whole dose curve; as a rule, active = well fitted curve in the direction sought with a large enough effect; inconclusive = small, poorly fitted or top-dose-only effect, or another doubt; inactive = no such curve, though single readings can be large; an effect the other way counts as inactive or inconclusive.

SMILES	FLuc counter	ELG1 genotox	SMN2 splice enh	NPC1 promoter act	KinaseGlo FLuc	Rab9 prom act
Cn1cccc1C(=O)OCc1nc2ccccc2c(=O)[nH]1	x	n	x	x	x	x
CN(CCCNC(=O)Cn1c(=O)c2cccn2c2ccccc21)Cc1ccccc1	n	n	x	n	x	n
Cc1ccc(-c2cc(C(=O)O)c3cc(Br)ccc3n2)o1	11µM	n	n	n	n	n
N#Cc1cc2c(nc1SCC(=O)O)CCCCC2	n	n	x	n	x	n
CCCN(C(=O)c1cc2c(s1)-c1ccccc1SC2)c1ccccc1F	n	x	n	x	x	x
Cn1c(-c2ccccc2)cc2ccccc21	u	n	x	n	x	n
Cc1c(CNC(C)CCc2ccccc2)c(C(=O)O)c(C)n1Cc1ccc(F)cc1 (centres undefined)	n	x	n	x	x	x
COc1cc2nc(N3CCN(C(=O)OCc4ccccc4)C(C(=O)NC(C)(C)C)C3)nc(N)c2cc1OC (centres undefined)	x	x	n	n	n	n
CCOC(=O)c1ccccc1NC(=O)c1cn(CC)c2nc(C)ccc2c1=O	3.4µM	u	n	1µM	n	0.79µM
Cc1ccc(/C(N)=N/OC(=O)c2ccc3ccccc3c2)cc1	6.7µM	u	x	u	x	u
Cc1cccc(-n2c(SCC(=O)Nc3ccccc3C)nc3c(oc4ccccc43)c2=O)c1	n	x	n	x	x	x
C=CCn1c(SCC(=O)Nc2cccnc2Cl)nnc1-c1ccc(C(C)(C)C)cc1	21µM	n	x	n	x	n
COc1cccc(NC(=O)COC(=O)CCC(=O)c2cccs2)c1	n	n	x	n	x	n
COc1ccc(CCNC(=O)c2ccc(Cn3c(=O)c4ccccc4n(Cc4cccc(F)c4)c3=O)cc2)cc1OC	n	x	n	x	x	x
CC(=O)CSc1ncnc2c1oc1ccccc12	u	u	n	n	n	n
COc1ccc(/C=C/c2nc(-c3ccccc3O)n[nH]2)cc1OC	12µM	u	u	u	n	u
CCn1c(SCC(=O)NC2CC2)nnc1-c1ccc(F)cc1	n	n	x	n	x	n
Cc1ccc(NC(=S)NNC(=O)Nc2ccccc2)cc1	2.4µM	u	13µM	u	n	3.2µM
CCOc1ccc(CCNC(=O)c2cc(=O)[nH]c3ccc(S(=O)(=O)N4CCCCC4)cc23)cc1OCC	n	x	x	x	x	x
Cc1ccc(S(=O)(=O)NN=Cc2ccc(N3CCOCC3)cc2)cc1[N+](=O)[O-]	x	n	x	x	x	x
CC(=O)NS(=O)(=O)c1ccc(NC(=O)c2cc(-c3cccs3)nc3ccccc23)cc1	u	n	n	n	n	n
CCCc1ccc(-c2ccc(F)c(N)c2)nc1	0.3µM	u	0.71µM	0.5µM	u	0.4µM
O=C(Nc1ccc(F)c(Cl)c1)N1CCC(CN2CCOCC2)CC1	n	x	x	x	x	x
Cc1sc(-n2c(C)cc(/C=N/n3cnnc3)c2C)c(C#N)c1C	u	n	x	n	x	n
COc1ccc(Nc2nc3ccccc3nc2NS(=O)(=O)c2ccc(NC(C)=O)cc2)cc1	15.1µM	n	x	n	x	n
SMILES	FLuc counter	ELG1 genotox	SMN2 splice enh	NPC1 promoter act	KinaseGlo FLuc	Rab9 prom act
COc1ccc(NC(=O)c2cnn(-c3ccccc3)c2C)cc1OC	10.7µM	u	x	2.82µM	x	u
CC1=NN(c2nc(-c3ccc(Cl)cc3)cs2)C(=O)C1	15.1µM	n	n	n	n	n
CCOc1ccc(CCNC(=O)CCS(=O)(=O)c2ccc(C)cc2)cc1OCC	n	n	x	n	x	n
CCc1nc2nc(C)c(NS(=O)(=O)c3ccc(Cl)s3)c(=O)n2[nH]1	n	n	x	n	x	n
Cc1ccc2nc(SC(C)C(=O)N3CCOCC3)[nH]c2c1 (centres undefined)	24µM	u	20µM	2.5µM	n	3.2µM
Cc1ccc(OCCN2C(=O)c3ccccc3C2=O)c([N+](=O)[O-])c1	21µM	n	n	n	n	n
O=C(Nc1ccc2c(c1)CCC2)c1cnccn1	12µM	6.5µM	13µM	3.5µM	n	3.2µM
O=C(COC(=O)c1ccccn1)NC12CC3CC(CC(C3)C1)C2	21.3µM	n	n	n	n	n
O=C1CC(Cc2ccc(Cl)cc2)C(=O)N1c1ccccn1 (centres undefined)	n	n	32µM	n	n	n
CSC1=NSC2=NC(=O)/C(=C\c3coc4ccccc4c3=O)C(=N)N12	n	n	n	n	n	n
COc1ccccc1Nc1ncc(-c2cccs2)s1	2.69µM	u	22.4µM	u	n	2.82µM
COc1ccc2c(Cl)c(C(=O)NCC3CCCO3)sc2c1Cl (centres undefined)	n	n	x	n	n	n
COc1ccc2[nH]c3c(=O)n(Cc4ccc(C(=O)N5CCC(C(N)=O)CC5)cc4)c(=S)[nH]c3c2c1	21.3µM	n	n	n	n	n
Cc1ccc(C)c(N2C(=N)S/C(=C\c3ccc(-c4ccccc4C(=O)O)o3)C2=O)c1	u	n	n	n	n	n
COc1ccc(NC(=O)C2CCN(S(=O)(=O)c3cccc4nonc34)CC2)cc1	n	n	x	n	x	n
CCCCCOC(=O)CSc1ncnc2sc3c(c12)CCC(C)C3 (centres undefined)	n	x	n	x	x	x
COc1ccccc1N1CCN(S(=O)(=O)CCNC(=O)COc2ccc(C(C)C)cc2)CC1	24µM	x	x	x	x	x
Cc1cnc(NC(=O)c2ccc3c(c2)C(=O)N(Cc2cccnc2)C3=O)s1	1.7µM	n	x	n	x	n
Cc1cccc(S(=O)(=O)N2CCn3cccc3C2C)c1 (centres undefined)	n	n	x	n	x	n
CC(C)Oc1ccc(CNC(=O)CCCn2c(=O)c3cccn3c3ccccc32)cc1	n	x	x	x	x	x
Cc1ccc(OCC(=O)Nc2ccccc2F)cc1C	9.5µM	10µM	x	n	n	u
CC(C)CSC1=NSC2=NC(=O)/C(=C\c3coc4ccccc4c3=O)C(=N)N12	17µM	n	n	n	n	n
CC(C)CN=c1cc(-c2ccccc2)oc2ccc(Cl)cc12	u	n	n	n	n	n
Brc1cccc(-c2nnc(-c3ccccc3)o2)c1	3µM	3.3µM	18µM	2µM	n	1.4µM
O=C1ON=C(c2ccccc2)/C1=C/c1ccc(O)cc1	u	u	x	n	x	n
COCCn1c(C)cc(C(=O)COC(=O)c2ccc(Br)o2)c1C	1.9µM	4.1µM	n	3.2µM	n	u
O=C(Nc1ccc(F)cc1F)c1ccc2ncsc2c1	27µM	n[9.26 µM]	x	2.5µM	x	4µM
CCC(=O)Nc1ccc2nc(C3CC3)n(Cc3ccc(C(C)(C)C)cc3)c(=O)c2c1	1.5µM	1.6µM	x	0.32µM	x	u
CC(=O)Nc1ccc(C(=O)c2ccccc2)cc1	n	n	x	n	x	n
